Measurements published in PubChem BioAssay (NCATS).
Several values for one entry are separate records, joined by “and”; a condition that tells them apart may be missing. Equal entries are not always repeated. Results filed as inconclusive are left out. The source holds several records for some structures; these can differ, active in one and inactive in another. Activity calls are given as the source filed them. Unless noted, calls come from the whole dose curve; as a rule, active = well fitted curve in the direction sought with a large enough effect; inconclusive = small, poorly fitted or top-dose-only effect, or another doubt; inactive = no such curve, though single readings can be large; an effect the other way counts as inactive or inconclusive.

How the values were obtained:
[1] = qHTS for Activators of Parkin Expression: LOPAC Validation Assay (NLuc Reporter) (AID 720572; note: potency is the fitted concentration of half-maximal effect)
Outline: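 Neuronal line stably carrying a FLuc/NLuc coincidence reporter under the Parkin promoter, seeded 24 h, then dosed in 7-point series for 24 h at 37 C. NLuc luminescence read after FLuc; normalized to DMSO and positive control (100%).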

[2] = qHTS for Activators of Parkin Expression: LOPAC Validation Assay (FLuc Reporter) (AID 720573;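 note: 0% = DMSO and 100% = positive control compounds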)
Outline: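 FLuc signal from Parkin-promoter coincidence reporter neuronal cells, normalized to DMSO and positive control (100%). Cells (1,500/well) pre-incubated 24 h, then exposed to LOPAC compounds in 7-point dose response for 24 h at 37 C, 5% CO2.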

[3] = qHTS assay for small molecule agonists of the antioxidant response element (ARE) signaling pathway measured by Nrf2-dependant transcriptional activity (AID 720636; active = well fitted curve in the direction sought with a large enough effect in the repeat runs; an effect the other way counts as inactive or inconclusive;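 note: HepG2 cells with an ARE-driven luciferase reporter; % of control where 0% means no effect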)
Outline: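 Reporter gene assay, HepG2 ARE-luc: 16 hr compound, 37 C, 5% CO2; read-out luciferase luminescence.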

[4] = qHTS assay for small molecule antagonists of the retinoid-related orphan receptor gamma (ROR-gamma) signaling pathway - cell viability counter screen (AID 720652; active = well fitted curve in the direction sought with a large enough effect in the repeat runs; an effect the other way counts as inactive or inconclusive;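 note: CHO reporter cells with doxycycline-induced ROR-gamma expression; compound exposure lasted 16 hr before ATP read; % is set by controls: 0 for no effect and ±100 for the full control effect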)
Outline: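 Counter screen in CHO cells carrying TET-inducible ROR-gamma and an ROR response element-luciferase reporter; cells plated 5 hr, compound pinned, doxycycline added, then 16 hr at 37 C. Viability read as intracellular ATP by CellTiter-Glo luminescence.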

[5] = qHTS assay for small molecule agonists of the antioxidant response element (ARE) signaling pathway measured by Nrf2-dependant transcriptional activity - cell viability counter screen (AID 720653; active = well fitted curve in the direction sought with a large enough effect in the repeat runs; an effect the other way counts as inactive or inconclusive; note: % is set by controls: 0 for no effect and ±100 for the full control effect); settings: ARE-bla HepG2 viability, CellTiter-Glo ATP luminescence, 16 h; max response: stronger effect = lower value
Outline: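 ARE-bla HepG2 cells (2,000/well) rested 5 hrs at 37C/5% CO2, then exposed to compounds in DMSO for 16 hrs. Viability was read in the same wells as intracellular ATP by luminescence, 30 min at room temperature after reagent addition.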

[6] = biological target: T1, Hexokinase-4 (Homo sapiens) + Glucokinase regulatory protein (Homo sapiens) (UniProt P35557+Q14397); experiment: qHTS assay for inhibitors of recombinant human GCK-GKRP interaction: Diaphorase-coupled assay (AID 743205)
T1 sequence (P35557 whole entry, looked up): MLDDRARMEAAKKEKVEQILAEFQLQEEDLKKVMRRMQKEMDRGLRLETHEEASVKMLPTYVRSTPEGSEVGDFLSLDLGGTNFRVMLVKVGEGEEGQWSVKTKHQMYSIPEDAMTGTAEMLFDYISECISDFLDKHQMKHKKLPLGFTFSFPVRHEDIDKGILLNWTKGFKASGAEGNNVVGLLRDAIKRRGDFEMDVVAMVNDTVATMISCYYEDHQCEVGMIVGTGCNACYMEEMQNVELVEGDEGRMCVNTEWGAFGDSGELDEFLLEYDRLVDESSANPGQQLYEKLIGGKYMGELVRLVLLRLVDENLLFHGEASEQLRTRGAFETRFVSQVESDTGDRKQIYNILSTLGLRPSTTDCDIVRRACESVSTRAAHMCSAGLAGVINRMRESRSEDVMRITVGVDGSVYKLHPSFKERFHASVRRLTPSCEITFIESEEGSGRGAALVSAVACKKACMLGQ
T1 sequence (Q14397 whole entry, looked up): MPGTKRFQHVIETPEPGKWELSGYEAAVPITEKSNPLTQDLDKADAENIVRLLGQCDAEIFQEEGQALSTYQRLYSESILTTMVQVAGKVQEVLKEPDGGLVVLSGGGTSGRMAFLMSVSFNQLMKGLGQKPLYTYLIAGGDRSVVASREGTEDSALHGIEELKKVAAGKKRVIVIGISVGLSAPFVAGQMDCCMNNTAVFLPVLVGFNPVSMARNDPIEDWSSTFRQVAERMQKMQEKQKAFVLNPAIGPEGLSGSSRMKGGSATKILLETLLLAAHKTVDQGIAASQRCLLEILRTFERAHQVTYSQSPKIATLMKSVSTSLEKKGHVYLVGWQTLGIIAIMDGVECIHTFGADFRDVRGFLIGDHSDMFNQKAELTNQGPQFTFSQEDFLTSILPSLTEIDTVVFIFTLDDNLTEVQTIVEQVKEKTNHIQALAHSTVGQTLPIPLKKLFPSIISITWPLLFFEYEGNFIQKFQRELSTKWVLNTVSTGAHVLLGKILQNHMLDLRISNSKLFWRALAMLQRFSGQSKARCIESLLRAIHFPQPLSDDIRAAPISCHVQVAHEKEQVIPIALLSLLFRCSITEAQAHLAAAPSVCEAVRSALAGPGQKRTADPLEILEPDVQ
Outline: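 A kinetic fluorescence read (Ex 525/Em 590 nm, every minute for 30 minutes) tracked resorufin from a G6PDH-diaphorase coupled GCK reaction. It contained 10 nM GST-GCK, 10 nM FLAG-GKRP, 5 mM glucose, 0.4 mM ATP in Hepes pH 7.6. Normalized to with/without-enzyme DMSO controls.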

[7] = biological target: T1, Hexokinase-4 (Homo sapiens) + Glucokinase regulatory protein (Homo sapiens); experiment: qHTS assay for inhibitors of recombinant human GCK-GKRP interaction: ADP-Glo assay (AID 743206);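 note: plate controls were DMSO plus enzyme for no effect and no enzyme for full effect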
Outline: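 GST-GCK and FLAG-GKRP (15 nM each in the dispensed mix, with 2 uM S6P) react with 0.4 mM ATP and 5 mM glucose (final) in Hepes pH 7.6 for 60 min at room temperature. ADP is measured by ADP-Glo luminescence.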

[8] = biological target: T1, Hexokinase-4 (Homo sapiens) + Glucokinase regulatory protein (Homo sapiens); experiment: qHTS assay for inhibitors of recombinant human GCK-GKRP interaction: HTRF assay (AID 743207);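 note: 0% = DMSO with GCK present and -100% = DMSO wells lacking GCK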
Outline: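 After 60 min equilibration at room temperature with anti-FLAG XL665 and anti-GST antibodies, FRET ratio (665/615 nm, excitation 320 nm) was read. Proteins: GST-GCK and FLAG-GKRP, each 5 nM, plus 2 uM S6P, pH 7.1 buffer; GCK-free wells define minimum signal.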

[9] = qHTS Assay for Identifying Gametocytocidal Compounds (AID 743244); note: potency is the fitted concentration of half-maximal effect;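 for max response: % is set by controls: 0 for no effect and ±100 for the full control effect; actives lower the fluorescent signal which means gametocytes are killed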; settings: P. falciparum 3D7 stage III-V gametocytes, alamarBlue, 72 h; max response: stronger effect = lower value
Outline: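 Using 20,000 stage III–V 3D7 gametocytes per well, compounds were incubated 72 h under 37 °C/5% CO2. Viability was then assessed by 24 h alamarBlue reduction, measured fluorometrically at 525/598 nm.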

[10] = qHTS assay for cell viability of HEK293 cells (AID 743288); settings: ATP luminescence (CellTiter-Glo), 18 h; max response: stronger effect = lower value; note: % is set by controls: 0 for no effect and ±100 for the full control effect; nearly all actives have a fitted effect of over 50% in size
Outline: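 Total intracellular ATP, measured with a luciferase-coupled reagent, indicates the number of viable HEK293 cells. Exposure to test chemicals lasts 18 h at 37 C in 1,536-well format at 2,000 cells/well.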

[11] = qHTS assay for cell viability of the p53RE-bla HCT-116 cell line (AID 743292); note: % is set by controls: 0 for no effect and ±100 for the full control effect; nearly all actives have a fitted effect of over 55% in size
Outline: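 Readout: CellTiter-Glo luminescence after 30 min RT. Treatment: compounds in DMSO, 16 h, 37 C. Cells: CellSensor p53RE-bla HCT-116, 4,000/well, preincubated 5 h.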

[12] = qHTS assay for measurement of the activity of small molecule inhibitors on Zika virus induced Caspase-3 activity in human iPSC derived neural progenitor cells (hNPCs) (AID 1224857); note: % of control where 0% means no effect; nearly all actives have a fitted effect of over 65% in size
Outline: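 After overnight (16–20 h) culture at 350 cells/well, hNPCs get compound, then ZIKV 2 FFU/cell one hour later. Six hours on, Caspase-Glo 3/7 is added and luminescence measured.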

[13] = qHTS for compounds that reverse cellular toxicity of Amyloid beta (A-beta) peptide in yeast: LOPAC Validation Assay (AID 720559);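 note: plate controls were DMSO for no effect and equimolar ferric chloride plus clioquinol rescue for full effect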
Outline: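 Rescue of A-beta toxicity was scored as yeast growth by 600 nm absorbance after 48 hr at 30 C with compound. Normalization used DMSO (negative) and equimolar ferric chloride plus clioquinol (positive).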

[14] = qHTS profiling for inhibitors of Plasmodium falciparum (3D7) proliferation (AID 743322; call rule not given here;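 note: infected erythrocytes exposed to compound for 72 h before lysis; 100% = DMSO vehicle wells and 0% = 0.29 µM artemisinin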); settings: P. falciparum 3D7 proliferation; at 28.7 µM (top of the series) unless noted
Outline: (§1)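 Erythrocytes infected with P. falciparum (0.3% parasitemia, 2.5% hematocrit) incubated with compounds 72 h at 37 C, 5% CO2. Lysis with saponin/Triton buffer containing SYBR Green I, overnight at room temperature in the dark; DNA fluorescence (485/535 nm) normalised to 0.29 uM artemisinin and DMSO.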

[15] = qHTS profiling for inhibitors of Plasmodium falciparum (DD2) proliferation (AID 743323; call rule not given here); settings: lower = more inhibition; at 28.7 µM (top of the series) unless noted
Outline: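 P. falciparum Dd2-infected erythrocytes (0.3% parasitemia, 2.5% hematocrit) exposed 72 h at 37 C, 5% CO2. Lysis with SYBR Green, overnight at room temperature, fluorescence 485/535 nm; normalized to 0.29 uM artemisinin and DMSO.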

[16] = qHTS profiling for inhibitors of Plasmodium falciparum (HB3) proliferation (AID 743324); settings: Plasmodium falciparum HB3 blood-stage proliferation; at 28.7 µM (top of the series);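 note: 100% = DMSO vehicle wells and 0% = artemisinin-treated control wells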
Outline: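 P. falciparum HB3 grown in erythrocytes (0.3% parasitemia, 2.5% hematocrit final) with compound for 72 h at 37 C, 5% CO2. Parasite DNA detected by SYBR Green after saponin/triton lysis overnight; normalized to 0.29 uM artemisinin and DMSO.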

[17] = qHTS profiling of the MIPE4 collection as inhibitors of Plasmodium falciparum (3D7) proliferation (AID 743344; call rule not given here;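 note: scaled between DMSO vehicle wells and 0.29 µM artemisinin as full inhibition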); settings: P. falciparum 3D7 in erythrocytes, SYBR Green DNA fluorescence, 72 h; at 28.5 µM (top of the series)
Outline: as §1

[18] = qHTS profiling of the MIPE4 collection as inhibitors of Plasmodium falciparum (DD2) proliferation (AID 743345; call rule not given here); settings: P. falciparum Dd2 in erythrocytes, SYBR Green DNA, 72 h; at 28.5 µM (top of the series)
Outline: as §1

[19] = qHTS profiling of the MIPE4 collection as inhibitors of Plasmodium falciparum (DD2) proliferation (Rep 2) (AID 743346; call rule not given here); settings: P. falciparum Dd2 in erythrocytes, SYBR Green DNA, 72 h; at 28.5 µM (top of the series)
Outline: as §1

[20] = qHTS profiling of the MIPE4 collection as inhibitors of Plasmodium falciparum (HB3) proliferation (AID 743347; call rule not given here;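 note: plate controls were DMSO vehicle wells for no effect and artemisinin wells for full effect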); settings: P. falciparum HB3 in erythrocytes, SYBR Green DNA, 72 h; at 28.5 µM (top of the series)
Outline: as §1

COc1ccc(CN(CCN(C)C)c2ccccn2)cc1
inactive: Potency [1] | outcome [2] | outcome [3] | outcome [4] | max response [5] -3.41% | outcome [6] | outcome [7] | Potency [8] | max response [9] -1.15% and 9.8% | max response [10] -9.66% | outcome [11] | outcome [12]

NCCCNCCSP(=O)(O)O
inactive: Potency [1] | outcome [2] | outcome [6] | outcome [7] | Potency [8] | max response [9] 4.77% and 12.2% | outcome [12]

OCCN1CCN(CCCN2c3ccccc3C=Cc3ccccc32)CC1
inactive: outcome [13] | Potency [1] | outcome [2] | outcome [6] | outcome [7] | Potency [8] | max response [9] -7.06% and 7.36% | outcome [12]
active: Potency [9] 11.2 µM

CN=C(NC#N)NCCSCc1nc[nH]c1C
inactive: Potency [1] | outcome [2] | outcome [3] | outcome [4] | max response [5] 0.359% | outcome [6] | outcome [7] | Potency [8] | max response [9] 2.14% and 13.4% | max response [10] -3.45% | outcome [11] | outcome [12]

CN1C[C@H](C(=O)N[C@]2(C)O[C@@]3(O)[C@@H]4CCCN4C(=O)[C@H](Cc4ccccc4)N3C2=O)C[C@@H]2c3cccc4[nH]cc(c34)C[C@H]21
7.94%: parasite growth remaining, % of DMSO control (lower = more inhibition) [18]
5.6%: growth, % of control [20]
inactive: outcome [13] | Potency [1] | outcome [2] | outcome [6] | outcome [7] | Potency [8] | outcome [12]
11.7%: parasite growth, % of control (lower = inhibition) [19]
5.44%: parasite growth, % of DMSO control [17]
-0.39%: remaining parasite growth % (stronger effect = lower value) [14]
0.0095%: activity, percent of control [15]
-1.27%: remaining proliferation (% of control), lower = more inhibition [16]

Brc1c(NC2=NCCN2)ccc2nccnc12
inactive: Potency [1] | outcome [2] | outcome [6] | outcome [7] | Potency [8] | max response [9] -8.09% and 19.7% | outcome [12]

CC1=NS(=O)(=O)c2cc(Cl)ccc2N1
inactive: outcome [6] | outcome [7] | Potency [8] | max response [9] 4.85% | outcome [12]

CN(C)C(=O)Oc1ccc[n+](C)c1
inactive: outcome [6] | outcome [7] | Potency [8] | max response [9] -5.59% and 6.64% | outcome [12]

CCOC(=O)C1=C(C)NC(C)=C(C(=O)OC)C1c1cccc([N+](=O)[O-])c1 (centres undefined)
active: Potency [1] 1.46 µM
inactive: outcome [2] | outcome [6] | outcome [7] | Potency [8] | max response [9] 5.7% | outcome [12]

CC(=O)[C@]1(O)Cc2c(O)c3c(c(O)c2[C@@H](O[C@H]2C[C@H](N)[C@H](O)[C@H](C)O2)C1)C(=O)c1ccccc1C3=O
inactive: Potency [1] | outcome [2] | outcome [6] | outcome [7] | Potency [8] | outcome [12]
active: Potency [9] 6.31 µM and 1.12 µM

Cc1cccc(C)c1NC(=O)C(C)N (centres undefined)
inactive: outcome [6] | outcome [7] | Potency [8] | max response [9] 6.83% and 24.8% | outcome [12]
99.5% [at 9.63 µM]: activity, percent of control [15]
92.4% [at 9.63 µM]: remaining parasite growth % (stronger effect = lower value) [14]

CCn1nc(C(=O)O)c(=O)c2cc3c(cc21)OCO3
inactive: max response [9] 3.16% and -5.51% | outcome [12]

NC(=Nc1ccccc1)Nc1ccccc1
inactive: outcome [4] | max response [9] 5.26% and -9.95% | max response [10] -13.7% and -2.76% | outcome [11] | outcome [12]

CCCC(C(=O)OCCN(CC)CC)(c1ccccc1)c1ccccc1
inactive: Potency [1] | outcome [2] | outcome [6] | outcome [7] | Potency [8] | max response [9] -0.916% | outcome [12]

CCN(CC)CCNC(=O)c1cc(S(C)(=O)=O)ccc1OC
inactive: Potency [1] | outcome [2] | outcome [6] | outcome [7] | Potency [8] | max response [9] -4.07% | outcome [12]

CC[N+](C)(C)c1cccc(O)c1
inactive: outcome [6] | outcome [7] | Potency [8] | max response [9] 22.6% and 18% | outcome [12]

CN(C)CC/C=C1\c2ccccc2COc2ccccc21
96.2% [at 9.63 µM]: remaining parasite growth % (stronger effect = lower value) [14]
inactive: Potency [1] | outcome [2] | outcome [6] | outcome [7] | Potency [8] | max response [9] 1.05% and 7.48% | outcome [12]
49.5% [at 9.63 µM]: activity, percent of control [15]

CC(C)COCC(CN(Cc1ccccc1)c1ccccc1)N1CCCC1 (centres undefined)
7.8%: parasite growth remaining, % of DMSO control (lower = more inhibition) [18]
2.98%: growth, % of control [20]
5.43%: parasite growth, % of DMSO control [17]
active: Potency [9] 22.4 µM
inactive: Potency [1] | outcome [2] | outcome [6] | outcome [7] | Potency [8] | max response [9] 9.9% | outcome [12]
16%: parasite growth, % of control (lower = inhibition) [19]
